Measurements as given in PubChem BioAssay (NCATS).
Records with an inconclusive call do not appear. Active and inactive are the calls of the source. The call rests on the fitted dose curve; in most records, active means well fitted curve in the direction sought with a large enough effect; inconclusive means small, poorly fitted or top-dose-only effect, or another doubt; inactive means no such curve, though single readings can be large; an effect the other way counts as inactive or inconclusive.

Legend:
[1] = Cellular Toxicity (caspase-3) Mesangial (AID 660); details: mesangial cells, normalized: DMSO 0%, 100 µM tamoxifen 100%; at 91.7 µM (top of the series);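 further: combined caspase 3 and 7 activity read by Caspase-Glo luminescence; cells exposed to compound for 16 h before the caspase read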
How it was run: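 Caspase 3/7 activation measured by Caspase-Glo 3/7 luminescence (20 min, room temperature) following 16 h exposure of mesangial cells (1000/well); AC50 from Hill-equation fit, normalized to DMSO and 100 uM tamoxifen.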

[2] = Cellular Toxicity (caspase-3) SK-N-SH (AID 661); details: SK-N-SH caspase-3 activation, qHTS, DMSO as zero, staurosporine as full; series mostly up to 91.7 µM;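 further: cells exposed to compound for 16 hours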
How it was run: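 Caspase 3/7 activation was read by luminogenic substrate cleavage after 16 hour treatment of SK-N-SH cells. Signal was scaled between DMSO and 10 uM staurosporine, and concentration-response data were fitted with the Hill equation for AC50.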

[3] = Cellular Toxicity (caspase-3) H-4-II-E (AID 663); details: H-4-II-E rat hepatoma, scaled: DMSO 0%, 100 µM tamoxifen 100%; at 92.2 µM (top of the series);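 further: cells exposed to compound for 16 hr before readout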
How it was run: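 Caspase 3/7 activation measured in H-4-II-E cells in complete culture medium after 16 hr treatment at 37 °C, using luciferase-coupled substrate readout; AC50 values come from Hill-equation fits of normalized concentration-response data.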

[4] = Cellular Toxicity (caspase-3) Hek293 (AID 664); details: HEK293 caspase-3 activation, DMSO = 0%, 100 µM tamoxifen = 100%; at 92.2 µM (top of the series);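 further: cells exposed to compound for 16 h at 37 °C before readout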
How it was run: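 Concentration-response qHTS: caspase 3/7 activation measured by luminescent aminoluciferin substrate cleavage after 16 h compound exposure of Hek 293 cells. AC50 from Hill equation, with DMSO as basal and 100 uM tamoxifen as 100%.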

[5] = Cellular Toxicity (caspase-3) N2a (AID 665); details: N2a cells, luminescence, normalized: DMSO 0%, 10 µM staurosporine 100%; series mostly up to 92.2 µM;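 further: compound exposure lasted 16 h at 37 °C before readout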
How it was run: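 Caspase-3/7 activation measured as luminescence from Caspase-Glo reagent (1 h, room temperature) after 16 h compound exposure of mouse N2a cells. AC50 values from Hill-equation concentration-response, scaled between DMSO and 10 uM staurosporine.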

[6] = Cellular Toxicity (caspase-3) NIH 3T3 (AID 666); details: NIH 3T3 caspase-3 activation, apoptosis/toxicity, 0% DMSO, 100% is 100 µM tamoxifen; series mostly up to 92.2 µM;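 further: caspase signal read after 16 h compound exposure; 0% = DMSO basal and 100% = 100 µM tamoxifen stimulation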
How it was run: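 Caspase-Glo 3/7 luminescence reported caspase activation in 1000 NIH 3T3 cells/well after 16 h compound exposure at 37 C. DMSO set basal and 100 uM tamoxifen set 100% stimulation; concentration-response modeled with the Hill equation for AC50.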

[7] = Cellular Toxicity (caspase-3) Renal Proximal Tubule (AID 667); details: renal proximal tubule cells, primary cells freshly taken from rat; Potency: caspase-3 activation; series mostly up to 91.7 µM;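 further: cells exposed to compound for 16 hours at 37 °C before detection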
How it was run: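 Caspase 3/7 activation measured by luminescent aminoluciferin release in primary rat proximal tubule cells after 16 hr compound exposure at 37 °C. AC50 from Hill-fitted concentration-response, scaled between DMSO and 10 uM staurosporine.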

[8] = target: Cytochrome P450 3A4 (Homo sapiens) (UniProt P08684); experiment: qHTS Assay for Inhibitors and Substrates of Cytochrome P450 3A4 (AID 884); details: recombinant CYP3A4, Luciferin-PPXE luminescence; series mostly up to 57.1 µM; further: on the % scale 0 is the no-effect control and ±100 the full control effect; nearly all actives have a fitted effect of over 50% in size
How it was run: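 Luminescent readout of luciferin produced by CYP3A4 (20 nM) dealkylation of Luciferin-PPXE, 25 uM (its KM). NADPH-driven reaction ran 60 min at RT after 10 min compound preincubation; data scaled to 57 uM ketoconazole as 100% inhibition.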

[9] = Cell Viability - LYMP2-001 (AID 921); details: LYMP2-001 lymphoblastoid cell viability; series mostly up to 92.2 µM;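 further: 0% = DMSO only and full inhibition = tetraoctylammonium bromide control wells; nearly all actives have a fitted effect of over 70% in size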
How it was run: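 Cellular ATP loss read by luciferase luminescence after 24 h compound exposure at 37 C in complete medium. LYMP2-001 lymphoblastoid cells, 2500/well; qHTS concentration-response data fitted with Hill equation for AC50.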

Chain of Cytochrome P450 3A4 (Homo sapiens) (P08684 whole entry, looked up): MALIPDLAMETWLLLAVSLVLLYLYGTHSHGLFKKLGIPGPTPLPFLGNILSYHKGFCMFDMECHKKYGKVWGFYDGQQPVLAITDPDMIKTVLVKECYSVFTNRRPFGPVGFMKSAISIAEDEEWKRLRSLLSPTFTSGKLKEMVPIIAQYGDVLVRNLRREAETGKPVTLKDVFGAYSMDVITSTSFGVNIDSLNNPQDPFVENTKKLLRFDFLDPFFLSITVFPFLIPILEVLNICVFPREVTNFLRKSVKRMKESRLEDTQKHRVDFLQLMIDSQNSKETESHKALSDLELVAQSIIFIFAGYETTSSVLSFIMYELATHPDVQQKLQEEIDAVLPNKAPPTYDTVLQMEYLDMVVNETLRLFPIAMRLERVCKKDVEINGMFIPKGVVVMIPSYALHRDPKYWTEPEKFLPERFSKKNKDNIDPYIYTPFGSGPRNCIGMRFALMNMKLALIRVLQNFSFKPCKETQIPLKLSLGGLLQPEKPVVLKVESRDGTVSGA

NC(=O)NC(N)=O
inactive: caspase-3 activation [1] -0.43% | outcome [2] | caspase-3 activation [3] -0.188% | caspase-3 activation [4] 0.826% | outcome [5] | outcome [6] | Potency [7] | Potency [8] | Potency [9]

O=[N+]([O-])c1ccccc1CCO
inactive: caspase-3 activation [1] -1.29% | outcome [2] | caspase-3 activation [3] 1.12% | caspase-3 activation [4] -0.925% | outcome [5] | outcome [6] | Potency [7] | Potency [8] | Potency [9]

CCCOCC(C)OCC(C)O (stereo not drawn)
inactive: caspase-3 activation [1] -0.26% | outcome [2] | caspase-3 activation [3] -0.229% | caspase-3 activation [4] 0.323% | outcome [5] | outcome [6] | Potency [7] | Potency [8] | Potency [9]

CC(=O)OC(C)=O
inactive: caspase-3 activation [1] 0.184% | outcome [2] | caspase-3 activation [3] -0.382% | caspase-3 activation [4] -0.384% | outcome [5] | outcome [6] | Potency [7] | Potency [8] | Potency [9]

Oc1c(Cl)ccc(Cl)c1Cl
inactive: caspase-3 activation [1] 0.532% | outcome [2] | caspase-3 activation [3] 0.28% | caspase-3 activation [4] 4.28% | outcome [5] | outcome [6] | Potency [7] | Potency [8] | Potency [9]

Cc1ccccc1Br
inactive: caspase-3 activation [1] -0.877% | outcome [2] | caspase-3 activation [3] 0.309% | caspase-3 activation [4] -0.786% | outcome [5] | outcome [6] | Potency [7] | Potency [8] | Potency [9]

Clc1ccccn1
inactive: caspase-3 activation [1] 0.0313% | outcome [2] | caspase-3 activation [3] -0.264% | caspase-3 activation [4] 0.154% | outcome [5] | outcome [6] | Potency [7] | Potency [8] | Potency [9]

N#CC1(O)CCCCC1
inactive: caspase-3 activation [1] 0.158% | outcome [2] | caspase-3 activation [3] -0.143% | caspase-3 activation [4] 1.67% | outcome [5] | outcome [6] | Potency [7] | Potency [8] | Potency [9]

Cc1c(C(=O)O)cccc1[N+](=O)[O-]
inactive: caspase-3 activation [1] -0.447% | outcome [2] | caspase-3 activation [3] -0.261% | caspase-3 activation [4] 1.44% | outcome [5] | outcome [6] | Potency [7] | Potency [8] | Potency [9]

O=C1OC(=O)c2cc([N+](=O)[O-])ccc21
inactive: caspase-3 activation [1] -0.00553% | outcome [2] | caspase-3 activation [3] -0.24% | caspase-3 activation [4] -0.39% | outcome [5] | outcome [6] | Potency [7] | Potency [8] | Potency [9]

CCOC(=O)OCC
inactive: caspase-3 activation [1] -0.584% | outcome [2] | caspase-3 activation [3] -0.0213% | caspase-3 activation [4] -2.59% | outcome [5] | outcome [6] | Potency [7] | Potency [8] | Potency [9]

O=C(O)c1c(Cl)cccc1Cl
inactive: caspase-3 activation [1] 0.0651% | outcome [2] | caspase-3 activation [3] -0.197% | caspase-3 activation [4] 0.49% | outcome [5] | outcome [6] | Potency [7] | Potency [8] | Potency [9]

CCCCC(CC)CNCC(CC)CCCC (stereo not drawn)
inactive: caspase-3 activation [1] -1.31% | outcome [2] | caspase-3 activation [3] -0.122% | caspase-3 activation [4] 0.754% | outcome [5] | outcome [6] | Potency [7] | Potency [8] | Potency [9]

C=CCCCCCCC=C
inactive: caspase-3 activation [1] 4.38% | outcome [2] | caspase-3 activation [3] 1.95% | caspase-3 activation [4] 5.13% | outcome [5] | outcome [6] | Potency [7] | Potency [8] | Potency [9]

CC(=O)OCc1ccco1
inactive: caspase-3 activation [1] -0.525% | outcome [2] | caspase-3 activation [3] -0.245% | caspase-3 activation [4] -4.85% | outcome [5] | outcome [6] | Potency [7] | Potency [8] | Potency [9]

FB(F)F
inactive: caspase-3 activation [1] 3.07% | outcome [2] | caspase-3 activation [3] 0.388% | caspase-3 activation [4] 2.37% | outcome [5] | outcome [6] | Potency [7] | Potency [8] | Potency [9]

Nc1cccc2c(=O)[nH][nH]c(=O)c12
inactive: caspase-3 activation [1] -0.301% | outcome [2] | caspase-3 activation [3] 0.0355% | caspase-3 activation [4] -1.17% | outcome [5] | outcome [6] | Potency [7] | Potency [8] | Potency [9]

NC(N)=S
inactive: caspase-3 activation [1] -0.0158% | outcome [2] | caspase-3 activation [3] 1.67% | caspase-3 activation [4] -1.2% | outcome [5] | outcome [6] | Potency [7] | Potency [8] | Potency [9]

O=[N+]([O-])c1cc(C(F)(F)F)ccc1Cl
inactive: caspase-3 activation [1] -0.64% | outcome [2] | caspase-3 activation [3] 0.0893% | caspase-3 activation [4] -0.647% | outcome [5] | outcome [6] | Potency [7] | Potency [8] | Potency [9]

CCCCN(CCO)CCCC
inactive: caspase-3 activation [1] 0.749% | outcome [2] | caspase-3 activation [3] -0.761% | caspase-3 activation [4] -0.886% | outcome [5] | outcome [6] | Potency [7] | Potency [8] | Potency [9]

CC(=O)c1ccc([N+](=O)[O-])cc1
inactive: caspase-3 activation [1] -0.175% | outcome [2] | caspase-3 activation [3] 0.949% | caspase-3 activation [4] -0.704% | outcome [5] | outcome [6] | Potency [7] | Potency [8] | Potency [9]

CCCCCCCCC
inactive: caspase-3 activation [1] -0.687% | outcome [2] | caspase-3 activation [3] 0.863% | caspase-3 activation [4] -2.1% | outcome [5] | outcome [6] | Potency [7] | Potency [8] | Potency [9]

Cc1ccc(C)o1
inactive: caspase-3 activation [1] -0.182% | outcome [2] | caspase-3 activation [3] -0.53% | caspase-3 activation [4] 0.32% | outcome [5] | outcome [6] | Potency [7] | Potency [8] | Potency [9]

Cc1cccc2cccnc12
inactive: caspase-3 activation [1] -0.268% | outcome [2] | caspase-3 activation [3] 0.865% | caspase-3 activation [4] -1.22% | outcome [5] | outcome [6] | Potency [7] | Potency [8] | Potency [9]

CC(C)N=C=NC(C)C
inactive: caspase-3 activation [1] -0.478% | outcome [2] | caspase-3 activation [3] 2.29% | caspase-3 activation [4] -0.83% | outcome [5] | outcome [6] | Potency [7] | Potency [9]

OC1CCCC1
inactive: caspase-3 activation [1] -0.56% | outcome [2] | caspase-3 activation [3] 0.647% | caspase-3 activation [4] -1.06% | outcome [5] | outcome [6] | Potency [7] | Potency [8] | Potency [9]
